Most compounds without a hit are left out; they make up all but 10% or so of the library.
hNpr1 antagonist – human Npr1 receptor antagonism | P16066 | HEK293 hNpr1 GloSensor cGMP, ANP-stimulated luminescence | Potency, µM (highest dose often 46.3 µM), without a hit: top-dose activity change, negative = inhibition, usual class: inhibitors | 76,000 compounds, 1.6% hits; calls by dose curve; note: % is set by controls: 0 for no effect and ±100 for the full control effect; nearly all actives have a fitted effect of over 60% in size
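Compound pre-incubated 30 min at room temperature on GloSensor-loaded HEK293 cells stably carrying hNpr1 and the pGS-40F cGMP biosensor. Stimulation uses hNppA at 0.1 nM final; luminescence is taken at baseline and 20 min post-agonist.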
3T3 cytotox – cytotoxic compounds in NIH 3T3 cells; NIH 3T3 viability, CellTiter-Glo ATP luminescence, 48-72 h; Potency, µM (titrated, usually from 96.7 µM), for the others: top-dose activity change, negative = cytotoxicity, actives largely listed as inhibitors; 94,000 compounds, 4.3% hits; AID 1345082; note: % is set by controls: 0 for no effect and ±100 for the full control effect; nearly all actives have a fitted effect of over 55% in size
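Luminescent ATP readout (CellTiter-Glo, 10 min RT) after 48 or 72 hr compound exposure of NIH 3T3 cells seeded at 400 cells/well in 1536-well format; quantitative HTS.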
FLuc inh-1 – Photinus pyralis luciferase inhibition. purified P. pyralis luciferase, luminescence, biochemical. 76,000 compounds, 2.5% hits. Potency, µM (doses to about 115 µM), hits mostly inhibitors. P08659; note: % is set by controls: 0 for no effect and ±100 for the full control effect; nearly all actives have a fitted effect of over 65% in size
Target sequence (P08659 whole entry, looked up): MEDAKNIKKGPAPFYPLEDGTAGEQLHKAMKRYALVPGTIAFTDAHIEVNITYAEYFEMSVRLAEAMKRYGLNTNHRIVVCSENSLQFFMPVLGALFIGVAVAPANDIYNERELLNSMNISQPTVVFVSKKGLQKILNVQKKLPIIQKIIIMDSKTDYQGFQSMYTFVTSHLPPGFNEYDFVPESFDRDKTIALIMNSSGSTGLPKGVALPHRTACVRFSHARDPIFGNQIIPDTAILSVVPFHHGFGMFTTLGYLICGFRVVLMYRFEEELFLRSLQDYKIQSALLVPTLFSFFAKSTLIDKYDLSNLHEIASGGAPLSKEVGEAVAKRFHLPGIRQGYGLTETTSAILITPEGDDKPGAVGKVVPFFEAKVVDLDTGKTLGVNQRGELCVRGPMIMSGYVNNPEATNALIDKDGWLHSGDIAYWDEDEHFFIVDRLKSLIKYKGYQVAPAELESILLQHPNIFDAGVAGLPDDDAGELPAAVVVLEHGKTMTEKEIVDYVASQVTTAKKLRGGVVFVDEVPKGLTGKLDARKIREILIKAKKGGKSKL
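Luminescence read by CCD imaging after purified firefly luciferase (10nM final) was added to substrate buffer holding 10uM D-luciferin and 10uM ATP, pH 7.5, pre-dosed with compound.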
GPT2 inhibitor – inhibitors of human GPT2 alanine aminotransferase. Q8TD30. Recombinant GPT2, coupled pyruvate oxidase/HRP Amplex Red fluorescence. Potency, µM (titrated, usually from 57.7 µM), for the others: at the highest dose activity change, negative = inhibition, hits mostly inhibitors. 100,000 compounds, 0.25% hits; note: % is set by controls: 0 for no effect and ±100 for the full control effect; nearly all actives have a fitted effect of over 60% in size
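Inhibition is scored from Amplex Red fluorescence generated when pyruvate oxidase and HRP act on pyruvate released by GPT2. Reactions contain 10ng/uL enzyme, 250uM a-KG and 2mM L-alanine and run 30 min at room temperature.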
HEK293 tox – cytotoxic compounds in HEK 293 cells; HEK 293 viability, ATP luminescence (CellTiter-Glo), 48-72 h; Potency, µM (doses to about 115 µM), without a hit: at the top dose activity change, negative = cytotoxicity, usual class: inhibitors; 94,000 compounds, 6.6% hits; note: % is set by controls: 0 for no effect and ±100 for the full control effect; nearly all actives have a fitted effect of over 60% in size
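250 HEK 293 cells/well; compound by pintool; incubated 48 or 72 hr at 37 degree Celsius; CellTiter-Glo added, 10 min RT, luminescence imaged.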
FLuc SDR no ATP – stabilizes firefly luciferase without ATP | Purified FLuc-C-HiBiT, Nano-Glo HiBiT luminescence, no ATP | Potency, µM (doses to about 32.7 µM), for inactives: top-dose activation (signal gain), actives largely listed as activators | AID 1963318 | shares compounds with FLuc inh-1 | 1,300 compounds, 7.8% hits; note: nearly all actives have a fitted effect of over 55% in size
FLuc SDR ATP – binders stabilizing firefly luciferase, plus ATP; shares compounds with FLuc inh-1; purified FLuc-C-HiBiT + ATP, HiBiT complementation luminescence; Potency, µM (highest dose often 32.7 µM), inactives show at the top dose activation (gain of signal), usual class: activators; 1,300 compounds, 8.7% hits;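 note: signal reports ligand binding via conformational change of the enzyme rather than luciferase catalysis; % of control where 0% means no effect; nearly all actives have a fitted effect of over 55% in size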
FLuc inh-2 – inhibitors of firefly luciferase enzymatic activity. Potency, µM (series often up to 32.7 µM), for the others: top-dose activity change, negative = inhibition, usual class: inhibitors. 1,300 compounds, 42% hits. shares compounds with FLuc inh-1. purified FLuc-C-HiBiT enzyme, luciferin luminescence; note: % is set by controls: 0 for no effect and ±100 for the full control effect; nearly all actives have a fitted effect of over 70% in size
Starred values were filed as active, the others as inactive; i = inactive; u = inconclusive; x = not tested or not shown; [ ] = another dose, or the depositor's remark. Unless noted, calls come from the whole dose curve; as a rule, active = well fitted curve in the direction sought with a large enough effect; inconclusive = small, poorly fitted or top-dose-only effect, or another doubt; inactive = no such curve, though single readings can be large; an effect the other way counts as inactive or inconclusive. Potency is the fitted concentration of half-maximal effect.

SMILES	hNpr1 antagonist	3T3 cytotox	FLuc inh-1	GPT2 inhibitor	HEK293 tox	FLuc SDR no ATP	FLuc SDR ATP	FLuc inh-2
Cn1c(=O)c2ccnn2c2ccc(C(=O)Nc3ccc4c(c3)OCCO4)cc21	-27.3%	-18.9%	10µM*	-5.7%	35.5µM*	26.0%	19.8%	9.89µM*
O=C([C@@H]1C[C@H](F)CN1S(=O)(=O)c1ccc2c(c1)OCCO2)N1CCCCC1	1.3%	-11.1%	i	i	-3.0%	x	x	x
Cc1cc(NC(=O)c2ccccc2F)ccc1-c1nc2ccccc2s1	x	x	x	x	x	17.6%	13.7%	u
COc1ccc(C(=O)N2CCC(c3n[nH]c(=O)n3-c3ccccc3)CC2)cc1F	2.1%	-14.1%	i	i	11.7%	x	x	x
CCNC(=O)Nc1ccc2c(c1)CN(Cc1cccc(OC)c1)C(=O)C(CC)O2 (centres undefined)	-17.0%	-15.2%	i	i	u	x	x	x
O=C(Nc1ccc(OC(F)(F)F)cc1)N[C@@H]1C=C(C(=O)N[C@H]2CCCNC2=O)C[C@@H](O)[C@@H]1O	2.9%	-9.2%	i	u	-10.9%	x	x	x
c1ccc(-c2ccnc3nc(C4CC4)nn23)cc1	-1.4%	-8.2%	i	-5.1%	-24.0%	x	x	x
O=C(Cc1ccc(F)cc1)Nc1cccc(-c2nnc3n2CCCC3)c1	4.0%	-19.5%	i	0.3%	u	x	x	x
CCOc1cc(C(=O)NC2CCN(c3cc(-c4ccc(F)cc4)[nH]n3)CC2)cc(OCC)c1OCC	0.7%	u	i	-15.6%	u	x	x	x
Cc1nc(C)c(C(=O)N2CCC3(CC2)CC(N(C2CC2)S(C)(=O)=O)CCO3)s1 (centres undefined)	3.6%	-21.9%	i	3.7%	-28.2%	x	x	x
COCCn1c(=O)c(C(=O)N2CCN([S+](=O)([O-])c3ccccc3)CC2)nc2cccnc21	x	-5.5%	x	4.6%	i	x	x	x
COc1ccccc1C(=O)N1CCC(Cc2nc(-c3ccccc3)no2)CC1	u	u	i	1.2%	u	x	x	x
Cc1c(F)cccc1NC(=O)N1CCC(Oc2ncccc2C(=O)N2CCCCC2)C1 (centres undefined)	-2.4%	i	i	i	2.1%	x	x	x
O=C(NCCc1ccc(Cl)cc1Cl)C1CNCCO1 (centres undefined)	-3.8%	-25.0%	i	3.4%	-2.5%	x	x	x
CCOc1ccc(C(=O)N2CCC(n3cc(-c4nc(-c5ccccc5)no4)nn3)CC2)cc1	-24.6%	-23.0%	u	i	u	x	x	x
CC(C)c1nc2c(c(-c3ccc(O)cc3)n1)CCN(Cc1ccccn1)CC2	-2.1%	-21.3%	i	0.1%	0.9%	8.2%	8.4%	-5.6%
CC1CCCN(c2ncnc3c2cnn3-c2cccc(Cl)c2)C1 (centres undefined)	x	x	x	x	x	11.1µM*	u	0.785µM*
Cc1ccc2c(c1)sc1nc(-c3cc4ccccc4oc3=O)cn12	x	x	x	x	x	28.6%	u	0.248µM*
COc1ccc(Cn2c3c(c(=O)n2Cc2ccccc2)CCN(Cc2cccc(O)c2)C3)cc1	-1.7%	u	i	i	-8.0%	x	x	x
CCOc1ccc(C(=O)Nc2onc3c2CCCC3)cc1	x	x	x	x	x	u	7µM*	1.97µM*
Cc1nn(-c2cccc(Br)c2)c(C)c1[C@@H]1C=C[C@@H](NC(=O)CC(C)(C)CC(=O)O)C1	-0.8%	u	u	-3.7%	u	13.4%	9.3%	-7.0%
CCN1C(=O)CCc2cc(NC(=O)c3ccc(C(C)C)cc3)ccc21	u	u	3.55µM*	i	u	25.3%	13.6%	u
O[C@H]1CC[C@@H](Cc2cc(-c3ccc(F)cc3)on2)O[C@@H]1CNCc1ccncc1	-13.2%[70.6 µM]	-18.0%[174 µM]	i	-7.2%[88.5 µM]	-21.2%[172 µM]	x	x	x
COc1cccc([S+](=O)([O-])N2CCC3(COc4ccccc4C(=O)N3)C2)c1 (centres undefined)	-6.1%	u	i	i	u	x	x	x
COCC(=O)N1C[C@@H]2C[C@H]1C(=O)N(CC1CC1)c1ccccc1O2	3.1%[70.6 µM]	i	i	-3.3%[88.5 µM]	i	x	x	x
CCn1ccnc1CN1CCCC(CO)(Cc2cccc(Cl)c2)C1 (centres undefined)	-16.4%	u	i	4.0%	u	x	x	x

Assay outcomes from PubChem.
